Screens deposited in PubChem BioAssay by National Center for Advancing Translational Sciences (NCATS).
The list is not random: actives were taken first. Their share in the collection is about 11%.
JMJD2A Tudor = JMJD2A Tudor domain (human) inhibition; Potency, µM (top dose mostly 114 µM), without a hit: top-dose activity change, negative = inhibition, usual class: inhibitors; AID 504339; 390,000 tested, 4.4% active; AlphaScreen JMJD2A-Tudor / H3K4me3 peptide binding; O75164; further: on the % scale 0 is the no-effect control and ±100 the full control effect; nearly all actives have a fitted effect of over 50% in size
BAZ2B inh = BAZ2B (human) inhibition. Q9UIF8. AlphaScreen BAZ2B-H3K14Ac peptide displacement. Potency, µM (series often up to 114 µM), for inactives: at the top dose activity change, negative = inhibition, most hits filed as inhibitors. 360,000 tested, 4.4% active; further: on the % scale 0 is the no-effect control and ±100 the full control effect; nearly all actives have a fitted effect of over 60% in size
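Multi-concentration screen (max 110 uM) measuring displacement of acetylated histone H3 peptide from BAZ2B by AlphaScreen, using 50 nM protein, 50 nM peptide and 10 ug/mL streptavidin donor plus Ni-chelate acceptor beads.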
HP1b chromo inh = blocks HP1-beta chromodomain binding to methylated histone tails; AlphaScreen HP1-beta / biotin-H3K9me3 peptide binding; 390,000 tested, 0.56% active; AID 540317; Potency, µM (doses to about 114 µM), without a hit: at the highest dose activity change, negative = inhibition, actives largely listed as inhibitors; P83916; further: nearly all actives have a fitted effect of over 70% in size
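AlphaScreen: HP1-beta (50 nM) preformed 30 min with biotin-H3(1-18)K9me3 peptide (50 nM) in PBS pH 7.4, 0.01% Tween-20. Compound added for 30 min at RT, then streptavidin donor/nickel chelate acceptor beads (10 ug/mL) for 30 min.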
G9a block = blocks human histone lysine methyltransferase G9a; Q96KQ7; G9a H3K9 monomethylation, AlphaScreen, 2 h; Potency, µM (top dose mostly 102 µM), inactives show top-dose activity, negative = inhibition, most hits filed as inhibitors; 350,000 tested, 8.8% active; AID 504332; further: on the % scale 0 is the no-effect control and ±100 the full control effect; nearly all actives have a fitted effect of over 75% in size
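Using a bead-based AlphaScreen, monomethylated H3K9 product from 2 h room-temperature reactions (G9a 20 nM, peptide 500 nM, SAM 20 uM) was detected with 0.5 ug/mL rabbit anti-H3K9me1 antibody.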
L3MBTL1 block = blocks human L3MBTL1. Potency, µM (doses to about 57.1 µM), without a hit: top-dose activity, negative = inhibition, actives largely listed as inhibitors. AlphaScreen L3MBTL1–H3K9me1 peptide binding. Q9Y468. 230,000 tested, 0.66% active; further: on the % scale 0 is the no-effect control and ±100 the full control effect; nearly all actives have a fitted effect of over 60% in size
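Displacement of a biotinylated histone H3(1-15) peptide monomethylated at Lys9 (75 nM) from L3MBTL1 (50 nM) was measured by AlphaScreen after a 30 min room-temperature compound incubation; cefsulodin titration served as intraplate control.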
Numbers without * were called inactive; ? = inconclusive; nt = no result given; [ ] = remark or other dose. The call rests on the fitted dose curve; in most records, active means well fitted inhibition curve with a large enough effect; inconclusive means small, poorly fitted or top-dose-only effect; inactive means no such curve, though single readings can be large or run the other way. Potency means the concentration at half of the fitted maximal effect.

SMILES | JMJD2A Tudor | BAZ2B inh | HP1b chromo inh | G9a block | L3MBTL1 block
CC1(c2ccc([N+](=O)[O-])cc2)NC(=O)N(CC(=O)Nc2ccc(N3CCCCC3)cc2)C1=O (centres undefined) | ? | 35µM* | ? | 11µM* | -25%
O=C(CCc1ccccc1)N(Cc1cccnc1)c1nc2c(F)cc(F)cc2s1 | -17% | -2% | 35% | 4%[59 µM] | nt
Cc1cc(N)n(-c2ccc(Oc3ccccc3)c(S(=O)(=O)O)c2)n1 | -32% | 56µM* | 23% | 50µM* | ?
O=C(O)CNC(=O)CC1S/C(=N/N=C2\CSC(=O)N2)NC1=O (centres undefined) | 7.1µM* | 6.3µM* | 58% | -27% | nt
O=C(N=C1c2ccccc2CN1c1ccc(F)c(F)c1)c1cccnc1 | -14% | -10% | 37% | -30% | -24%
COc1cc(C2Nc3cc(Cl)c(S(N)(=O)=O)cc3S(=O)(=O)N2)cc(OC)c1OC (centres undefined) | -13% | 13% | 10% | -8% | 3%
O=C(/C=C/c1ccccc1)CCN1CCOCC1 | 89µM* | nt | -24% | nt | nt
CCn1c(C(=O)N2CCC(C(=O)N3CCN(c4ccc(OC)cc4)CC3)CC2)cc2sccc21 | ? | ? | -21% | ? | nt
COCCN(C(=O)CSc1nc2ccccc2s1)c1c(N)n(Cc2ccccc2)c(=O)[nH]c1=O | ? | nt | -10% | nt | nt
CC(C)NC(=O)CCC(=O)N1Cc2ccccc2Oc2ncccc21 | -10% | 1%[57.1 µM] | 31% | -14%[59 µM] | nt
O=C(Cc1ccccc1)Nc1nc2ccccc2s1 | -23%[11.4 µM] | 2% | 51% | 0%[59 µM] | 6%
N#Cc1ccsc1NC(=O)CN1CCN(c2ccccc2)CC1 | -17% | -9% | 19% | -2%[59 µM] | -3%
O=[N+]([O-])c1ccc(N2CCN(c3ccc(F)cc3)CC2)cc1 | -16% | -8% | -5% | -2% | nt
CCOC(=O)N1CCN(S(=O)(=O)c2ccc(C(=O)Nc3sc4c(c3C(N)=O)CCN(CC)C4)cc2)CC1 | -26% | ? | 22% | 50µM* | nt
O=C(Nc1ccccc1N1CCCC1)c1cccc(F)c1 | -16% | ? | 26% | 35µM* | nt
COc1ccc(OCCCCn2c(C3CC(=O)N(c4cccc(Cl)c4)C3)nc3ccccc32)cc1 (centres undefined) | -23% | -19% | 4% | ? | nt
COc1ccc(C(=O)C2CCCN(Cc3ccc4nonc4c3)C2)cc1OC (centres undefined) | -20% | -13% | 23% | -45% | -10%
COc1ccc(C2CC(=O)N(Cc3ccccc3)c3c2c(C)nn3-c2nc(C)cc(C)n2)c(OC)c1 (centres undefined) | -13% | -21% | 43% | -4%[59 µM] | nt
CC1(C)CC(=O)C(C(C2=C(O)CC(C)(C)CC2=O)c2ccc(O)c([N+](=O)[O-])c2)=C(O)C1 | -8% | -32% | 20% | 35µM* | -6%
CCOC(=O)c1c(-c2ccc(F)cc2)csc1NC(=O)CCN1CCOCC1 | 1.8µM* | 40µM* | ? | 8.9µM* | -10%
COc1ccccc1NC(=O)CSc1oc(-c2cccs2)nc1S(=O)(=O)c1ccccc1 | -15% | -13% | 21% | ? | nt
CC(=O)Nc1ccc2nc(CN3CCC(CO)(CCc4ccccc4)CC3)ccc2c1 | 32µM* | -33% | 10% | -39% | -19%
CCn1c(C)c(CS(=O)(=O)c2ccccc2)[nH]c1=O | 22µM* | -9% | 10µM* | 1µM* | nt
COc1ccc(OC)c(/C=C(/C#N)c2nc(-c3ccc(-c4ccccc4)cc3)cs2)c1 | 3% | 3% | 35% | 11%[59 µM] | nt
C/C(=N\NC(=O)C1CCCN(S(=O)(=O)c2ccccc2)C1)c1ccccn1 (centres undefined) | 79µM* | ? | 47% | 51%[59 µM] | -7%
CN(NC(=O)CN1C(=O)c2ccccc2C1=O)C1=NS(=O)(=O)c2ccccc21 | -10% | -12% | 27% | 79µM* | -1%
Cc1ccc(/C=C2\SC(=S)N(CCCC(=O)N3CCOCC3)C2=O)cc1 | 20µM* | 11µM* | ? | nt | nt
COc1ccc(NC(=O)CCC(=O)N/N=C/c2ccncc2)cc1 | 7% | -5% | 53% | 22µM* | 9%
Cn1c(SCC(=O)c2ccc(O)c(O)c2)nnc1-c1cccs1 | 25µM* | 50µM* | -5% | nt | -83%
O=C(OCc1ccccc1)N1CCC2CC1c1cc(-c3ccc(F)cc3)ccc12 (centres undefined) | 37% | nt | 96% | nt | nt
